Screening results from PubChem.
This is a sample that favours compounds with a hit; in the whole collection about 11% have one here.
G9a inh – qHTS Assay for Inhibitors of Histone Lysine Methyltransferase G9a; G9a H3K9 monomethylation, AlphaScreen, 2 h; AID 504332, 2011; 350,000 tested, 8.8% active; Potency, µM (highest dose often 102 µM), without a hit: top-dose activity, negative = inhibition, hits mostly inhibitors; Histone-lysine N-methyltransferase EHMT2 (Homo sapiens), Q96KQ7; further: on the % scale 0 is the no-effect control and ±100 the full control effect; nearly all actives have a fitted effect of over 75% in size
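Compounds were preincubated with 20 nM G9a for 15 min, after which biotinylated H3K9 peptide (500 nM) and SAM (20 uM) started a 2 h room-temperature reaction. Monomethylated product was quantified by antibody-based AlphaScreen chemiluminescence.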
HP1b binding inh – HTS for Inhibitors of HP1-beta Chromodomain Interactions with Methylated Histone Tails; Potency, µM (series often up to 114 µM), for inactives: top-dose activity change, negative = inhibition, most hits filed as inhibitors; 390,000 tested, 0.56% active; AlphaScreen HP1-beta / biotin-H3K9me3 peptide binding; further: nearly all actives have a fitted effect of over 70% in size
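AlphaScreen: HP1-beta (50 nM) preformed 30 min with biotin-H3(1-18)K9me3 peptide (50 nM) in PBS pH 7.4, 0.01% Tween-20. Compound added for 30 min at RT, then streptavidin donor/nickel chelate acceptor beads (10 ug/mL) for 30 min.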
L3MBTL1 inh – qHTS Assay for the Inhibitors of L3MBTL1; AlphaScreen L3MBTL1–H3K9me1 peptide binding; 230,000 tested, 0.66% active; Lethal(3)malignant brain tumor-like protein 1 (Homo sapiens), Q9Y468; Potency, µM (series often up to 57.1 µM), for inactives: at the top dose activity, negative = inhibition, actives largely listed as inhibitors; AID 485360, 2010; further: on the % scale 0 is the no-effect control and ±100 the full control effect; nearly all actives have a fitted effect of over 60% in size
Target sequence (Q9Y468 whole entry, looked up): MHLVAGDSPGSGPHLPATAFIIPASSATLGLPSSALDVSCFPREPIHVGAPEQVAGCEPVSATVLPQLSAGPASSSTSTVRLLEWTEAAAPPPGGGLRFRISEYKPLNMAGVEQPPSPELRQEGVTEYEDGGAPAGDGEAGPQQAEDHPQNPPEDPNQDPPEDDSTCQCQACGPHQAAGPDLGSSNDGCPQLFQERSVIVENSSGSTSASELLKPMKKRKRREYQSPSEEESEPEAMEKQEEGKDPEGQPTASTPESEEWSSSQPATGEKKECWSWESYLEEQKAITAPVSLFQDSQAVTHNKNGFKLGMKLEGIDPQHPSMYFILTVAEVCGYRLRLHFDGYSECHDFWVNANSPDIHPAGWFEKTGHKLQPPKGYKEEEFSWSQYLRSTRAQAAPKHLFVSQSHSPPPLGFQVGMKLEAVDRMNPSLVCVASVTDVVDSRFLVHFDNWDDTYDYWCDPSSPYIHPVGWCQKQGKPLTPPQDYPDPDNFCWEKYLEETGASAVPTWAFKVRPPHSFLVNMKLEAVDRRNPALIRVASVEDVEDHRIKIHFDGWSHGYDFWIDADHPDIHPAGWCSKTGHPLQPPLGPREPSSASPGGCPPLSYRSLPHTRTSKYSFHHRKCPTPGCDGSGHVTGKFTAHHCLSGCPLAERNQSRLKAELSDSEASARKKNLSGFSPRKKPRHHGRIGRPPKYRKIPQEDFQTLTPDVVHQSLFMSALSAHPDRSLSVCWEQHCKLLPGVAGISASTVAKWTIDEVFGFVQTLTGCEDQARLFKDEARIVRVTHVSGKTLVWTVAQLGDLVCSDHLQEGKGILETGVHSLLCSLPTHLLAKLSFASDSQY
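AlphaScreen assay: L3MBTL1 (50 nM final) was preincubated 30 min at room temperature with biotinylated H3(1-15)K9me1 peptide (75 nM final), then 30 min with library compounds; streptavidin donor and nickel chelate acceptor beads (10 ug/mL final) added, 30 min dark.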
BAZ2B inh – qHTS Assay for Inhibitors of BAZ2B; AlphaScreen BAZ2B-H3K14Ac peptide displacement; Potency, µM (series often up to 114 µM), for the others: at the highest dose activity change, negative = inhibition, hits mostly inhibitors; 360,000 tested, 4.4% active; further: on the % scale 0 is the no-effect control and ±100 the full control effect; nearly all actives have a fitted effect of over 60% in size
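In this displacement format the biotinylated H3(5-23) peptide acetylated at Lys14 serves as ligand at 50 nM, with BAZ2B at 50 nM in PBS pH 7.4 containing 0.01% Tween-20. Donor and acceptor beads are 10 ug/mL final.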
JMJD2A Tudor inh – qHTS Assay for Inhibitors of JMJD2A-Tudor Domain. AlphaScreen JMJD2A-Tudor / H3K4me3 peptide binding. 390,000 tested, 4.4% active. Potency, µM (titrated, usually from 114 µM), inactives show top-dose activity change, negative = inhibition, actives largely listed as inhibitors. AID 504339, 2011. Lysine-specific demethylase 4A (Homo sapiens), O75164; further: on the % scale 0 is the no-effect control and ±100 the full control effect; nearly all actives have a fitted effect of over 50% in size
* = called active by the depositor; ! = a repeat was not active; [ ] = remark or other dose. The call rests on the fitted dose curve; in most records, active means well fitted inhibition curve with a large enough effect; inconclusive means small, poorly fitted or top-dose-only effect; inactive means no such curve, though single readings can be large or run the other way. Potency means the concentration at half of the fitted maximal effect.

How did CCC(=O)NC(=S)NNC(=O)c1ccc(O)cc1 do in these assays?
HP1b binding inh: 56.7%; L3MBTL1 inh: 5.1%; BAZ2B inh: -0.4%; JMJD2A Tudor inh: 20µM*

Results for CCN(CC)CCC(c1ccc(N(C)C)cc1)c1c(OC)cc(OC)c2c(C)cc(=O)oc12 (stereo unspecified) ?
HP1b binding inh: inconclusive; JMJD2A Tudor inh: 35.5µM*

How did CCOC(=O)C1=C(CS(=O)(=O)c2ccc(F)c(C)c2)NC(=O)NC1c1ccccc1OC (stereo unspecified) do in these assays?
G9a inh: 2.7%[59 µM]; HP1b binding inh: 23.6%; BAZ2B inh: -8.4%; JMJD2A Tudor inh: -21.2%

Results for CC1CC(C)CN(C(=O)c2ccc(NS(=O)(=O)c3ccc4[nH]c(=O)[nH]c4c3)cc2)C1 (stereo unspecified) ?
G9a inh: 50.1µM*; HP1b binding inh: 9.1%; L3MBTL1 inh: -1.6%; BAZ2B inh: -5.1%; JMJD2A Tudor inh: -10.3%

What do the screens show for `CC1=C(C(=O)NCc2ccc(Cl)cc2)C2(CCC(C)CC2)OC1=O` (stereo unspecified)?
G9a inh: 2.5%; HP1b binding inh: 42.0%; BAZ2B inh: 3.6%; JMJD2A Tudor inh: -6.7%

What do the screens show for `Cc1ccc(-n2cnc3cc(C(=O)NCc4ccc(F)cc4)ccc32)c(C)c1`?
G9a inh: -6.3%[59 µM]; HP1b binding inh: 8.4%; BAZ2B inh: -18.7%; JMJD2A Tudor inh: inconclusive

Results for O=C(N/N=C/c1cccnc1)c1ccc(NC(=O)c2ccc(Cl)cc2)cc1 ?
G9a inh: 44.7µM*; HP1b binding inh: 20.6%; BAZ2B inh: 0.8%; JMJD2A Tudor inh: -3.5%

Results for CC(NCc1ccc([N+](=O)[O-])cc1)C1COc2ccccc2O1 (stereo unspecified) ?
G9a inh: inconclusive; HP1b binding inh: inconclusive; BAZ2B inh: 50.1µM*; JMJD2A Tudor inh: 7.94µM*

What do the screens show for `CC1=C(C(=O)O)N2C(=O)[C@@H](NC(=O)C(N)C3=CCC=CC3)[C@H]2SC1` (stereo partly specified)?
G9a inh: 11.9µM*!

Results for O=C(/C=C/c1ccco1)c1ccc(NC(=O)C23CC4CC(CC(C4)C2)C3)cc1 ?
G9a inh: 4.47µM*; HP1b binding inh: inconclusive; L3MBTL1 inh: 22.4µM*; BAZ2B inh: 35.5µM*; JMJD2A Tudor inh: inconclusive

Results for Cc1cccc(-c2nc(CS(=O)CC(=O)N3CCc4ccccc4C3)c(C)o2)c1 (stereo unspecified) ?
G9a inh: 31.6µM*; HP1b binding inh: 22.7%; L3MBTL1 inh: -2.7%; BAZ2B inh: 2.3%; JMJD2A Tudor inh: -14.8%

Results for CN(C)CCCN(C(=O)c1ccc(S(=O)(=O)N2CCCC2)cc1)c1nc2c(F)cc(F)cc2s1 ?
G9a inh: inconclusive; HP1b binding inh: -0.7%; L3MBTL1 inh: -1.3%; BAZ2B inh: 5.3%; JMJD2A Tudor inh: -19.3%

What do the screens show for `COc1cccc(N2CC(NC(=O)COc3ccc4ccccc4c3)CC2=O)c1` (stereo unspecified)?
G9a inh: -0.5%[59 µM]; HP1b binding inh: 25.0%; BAZ2B inh: -1.1%; JMJD2A Tudor inh: -11.7%

What do the screens show for `O=C(c1ccc(Cl)cc1[N+](=O)[O-])N(Cc1ccccc1)Cc1ccccc1`?
G9a inh: 79.4µM*; L3MBTL1 inh: -6.0%; BAZ2B inh: inconclusive

Results for C/C(=N\NC(=O)c1cc(O)ccc1O)c1cccc(NC(=O)c2cccc(Cl)c2)c1 ?
G9a inh: inconclusive; HP1b binding inh: -1.4%; BAZ2B inh: inconclusive; JMJD2A Tudor inh: inconclusive

How did CCOC(=O)CC1Sc2ccccc2NC1=O (stereo unspecified) do in these assays?
G9a inh: 10µM*; HP1b binding inh: 36.0%; L3MBTL1 inh: 17.1%; BAZ2B inh: -4.6%; JMJD2A Tudor inh: 0.0%

What do the screens show for `CCC1=[N+](CC(=O)c2ccc(Br)cc2)CCn2c(C)ccc21`?
G9a inh: 31.6µM*; HP1b binding inh: 25.2%; L3MBTL1 inh: -20.2%; BAZ2B inh: -37.7%; JMJD2A Tudor inh: inconclusive

Results for Cc1ccc2sc(N(CCCN(C)C)C(=O)c3ccco3)nc2c1C ?
G9a inh: inconclusive; HP1b binding inh: 6.5%; BAZ2B inh: -26.8%; JMJD2A Tudor inh: inconclusive

What do the screens show for `COCc1ccc(C(=O)N2CCCC(Nc3ccc(C(C)C)cc3)C2)s1` (stereo unspecified)?
G9a inh: 6.4%; HP1b binding inh: inconclusive; BAZ2B inh: 3.3%; JMJD2A Tudor inh: inconclusive

How did CCOc1ccc(C(=O)Nc2ccc(-c3nc4cc(CC)ccc4o3)cc2)cc1 do in these assays?
G9a inh: -0.2%[59 µM]; HP1b binding inh: 29.2%; BAZ2B inh: 2.9%; JMJD2A Tudor inh: 3.6%

Results for CC(=O)c1cc(-c2ccccc2)n(CCC(=O)NCc2cccs2)c1C ?
G9a inh: 13.1%[12.7 µM]; HP1b binding inh: 2.8%; L3MBTL1 inh: 2.0%[11.4 µM]; BAZ2B inh: 50.1µM*; JMJD2A Tudor inh: -15.0%

Results for COCCn1c(=O)c(-c2ccc(OC)cc2)nc2cnc(N3CCN(C)CC3)nc21 ?
G9a inh: 8.0%[0.501 µM]

How did O=C(CCN1C(=O)/C(=C/c2cccs2)SC1=S)Nc1cccc(C(=O)O)c1 do in these assays?
G9a inh: 50.1µM*; HP1b binding inh: -6.7%; BAZ2B inh: 50.1µM*; JMJD2A Tudor inh: -28.6%

What do the screens show for `Cc1cccc(C(=O)Nc2cccc(OCc3cc(=O)n4c(C)csc4n3)c2)c1`?
G9a inh: -31.7%[59 µM]; HP1b binding inh: 41.9%; BAZ2B inh: -0.3%; JMJD2A Tudor inh: -13.9%

How did Cc1ccc(C(C)C)cc1OCC(=O)Nc1ccc(N2CCCCC2)cc1 do in these assays?
G9a inh: 15.8µM*; HP1b binding inh: inconclusive; L3MBTL1 inh: -27.4%; BAZ2B inh: 28.2µM*; JMJD2A Tudor inh: inconclusive

Results for Cc1cccc(C(=O)NNc2ncnc3c2cnn3-c2ccc(C)c(Cl)c2)c1 ?
G9a inh: 5.3%[59 µM]; HP1b binding inh: 10.5%; BAZ2B inh: -0.3%; JMJD2A Tudor inh: -21.7%

What do the screens show for `COc1cccc(CNC(=O)CCNS(=O)(=O)c2ccc3c(c2)CCCC(=O)N3)c1`?
G9a inh: -16.6%[59 µM]; HP1b binding inh: 33.1%; BAZ2B inh: 11.6%[57.1 µM]; JMJD2A Tudor inh: -14.2%

How did CC(=O)c1sc(NC(=O)CCNC(=O)c2ccco2)nc1-c1ccccc1 do in these assays?
G9a inh: 8.4%[0.501 µM]; HP1b binding inh: 13.1%; BAZ2B inh: inconclusive; JMJD2A Tudor inh: -18.2%
